# From PubChem BioAssay
# Values without a mark were called inactive. Entries that show only a call come without a potency. For some of these results: Potency and affinity values are given separately. Activity calls are given as the source filed them. Unless noted, how the calls were made is not given here.
# Key:
# [1] = antimalarial activity against Dd2 strain (AID 2302;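 active means growth inhibition above 50% at the single 2 µM test dose, taken to imply half-maximal potency below 2 µM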); details: P. falciparum Dd2 in RBCs, LDH growth readout, 72 h; at 2 µM; stronger effect = higher value
# [2] = human hepatoma cell viability loss – ATP luminescence, cytotoxicity control for P. falciparum antimalarial project, primary screen (AID 2303;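 active means inhibition above 50%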); details: HepG2 viability, 24-48 h, at 10 µM, stronger effect = higher value
# [3] = biological target: L-lactate dehydrogenase (Plasmodium falciparum (isolate CDC / Honduras)) (UniProt Q27743); test: PfLDH activity inhibition – cell lysate, 3D7 strain, counter-screen for P. falciparum growth inhibition project (AID 2304); details: P. falciparum 3D7 crude extract, LDH APAD/NBT absorbance; at 2 µM; stronger effect = higher value
# Chain of L-lactate dehydrogenase (Plasmodium falciparum (isolate CDC / Honduras)) (Q27743 whole entry, looked up): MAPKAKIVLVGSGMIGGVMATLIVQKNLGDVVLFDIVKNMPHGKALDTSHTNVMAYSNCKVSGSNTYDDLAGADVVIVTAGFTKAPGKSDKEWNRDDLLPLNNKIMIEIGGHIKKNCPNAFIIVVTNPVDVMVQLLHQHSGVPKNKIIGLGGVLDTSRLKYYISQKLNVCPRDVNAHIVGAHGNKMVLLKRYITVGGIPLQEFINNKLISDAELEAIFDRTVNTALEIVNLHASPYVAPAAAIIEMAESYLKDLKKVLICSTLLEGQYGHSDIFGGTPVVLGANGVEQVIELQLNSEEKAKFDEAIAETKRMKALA
# [4] = inhibition of 3D7 malaria parasite growth – strain 3D7 (AID 2306); details: P. falciparum 3D7 erythrocytic growth, LDH absorbance, 72 h; at 2 µM; stronger effect = higher value
# [5] = biological target: Calcium-dependent protein kinase 1 (Plasmodium falciparum (isolate 3D7)) (UniProt P62344); test: PfCDPK1 kinase inhibitors, biochemical, TCAMS library (AID 1159585; cut-off not given, nearly all actives have IC50 up to about 0.98 µM;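 further: inhibitors leave more ATP so luminescence rises with inhibition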); details: recombinant PfCDPK1, Kinase-Glo ATP depletion luminescence
# Chain of Calcium-dependent protein kinase 1 (Plasmodium falciparum (isolate 3D7)) (P62344 whole entry, looked up): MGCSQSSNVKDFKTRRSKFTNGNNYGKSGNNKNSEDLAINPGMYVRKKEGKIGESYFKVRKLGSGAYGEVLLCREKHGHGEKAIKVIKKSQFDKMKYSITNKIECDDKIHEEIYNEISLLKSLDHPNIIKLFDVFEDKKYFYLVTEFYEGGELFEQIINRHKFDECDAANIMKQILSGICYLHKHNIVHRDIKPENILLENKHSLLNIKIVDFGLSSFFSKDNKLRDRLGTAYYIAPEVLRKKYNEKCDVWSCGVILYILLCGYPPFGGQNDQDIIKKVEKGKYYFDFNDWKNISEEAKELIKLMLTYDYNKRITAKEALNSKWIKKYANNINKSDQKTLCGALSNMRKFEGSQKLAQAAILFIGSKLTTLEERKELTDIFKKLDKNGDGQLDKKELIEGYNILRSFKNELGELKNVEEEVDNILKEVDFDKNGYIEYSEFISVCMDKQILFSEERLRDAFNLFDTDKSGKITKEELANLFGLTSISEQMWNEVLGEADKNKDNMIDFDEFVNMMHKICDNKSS
# [6] = biological target: Plasmodium falciparum protein kinase 6 (PK6, PF3D7_1337100) (UniProt Q8IDW1); test: PfPK6 kinase inhibitors, biochemical, TCAMS library (AID 1159586); details: recombinant PfPK6, Kinase-Glo ATP depletion luminescence
# Chain of Plasmodium falciparum protein kinase 6 (PK6, PF3D7_1337100) (Q8IDW1 1-305): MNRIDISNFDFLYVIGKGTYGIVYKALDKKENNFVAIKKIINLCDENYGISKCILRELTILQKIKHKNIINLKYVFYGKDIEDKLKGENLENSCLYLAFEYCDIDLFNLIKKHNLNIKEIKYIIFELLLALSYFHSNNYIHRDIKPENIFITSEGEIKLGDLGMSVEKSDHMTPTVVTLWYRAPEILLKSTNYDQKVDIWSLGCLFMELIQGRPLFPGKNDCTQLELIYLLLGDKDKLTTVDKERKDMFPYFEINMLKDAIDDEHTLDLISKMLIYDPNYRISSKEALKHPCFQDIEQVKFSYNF
# [7] = biological target: Protein kinase 7 (PK7), Plasmodium falciparum 3D7 (PF3D7_0213400) (UniProt Q7YTF7); test: inhibition of Plasmodium PK7 catalytic activity – biochemical, TCAMS antimalarial set, Kinase-Glo luminescence (AID 1159587); details: recombinant PfPK7, Kinase-Glo ATP depletion luminescence
# Chain of Protein kinase 7 (PK7), Plasmodium falciparum 3D7 (PF3D7_0213400) (Q7YTF7 1-343): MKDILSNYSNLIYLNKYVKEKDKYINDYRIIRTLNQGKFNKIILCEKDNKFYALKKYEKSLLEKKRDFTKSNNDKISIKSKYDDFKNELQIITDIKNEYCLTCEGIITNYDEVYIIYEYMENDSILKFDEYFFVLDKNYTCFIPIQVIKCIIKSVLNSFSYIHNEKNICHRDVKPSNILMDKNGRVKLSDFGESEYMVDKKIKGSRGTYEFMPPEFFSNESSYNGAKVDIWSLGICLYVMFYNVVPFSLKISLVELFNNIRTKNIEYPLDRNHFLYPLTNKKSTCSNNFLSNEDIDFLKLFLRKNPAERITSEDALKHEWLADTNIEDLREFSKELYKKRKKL
# [8] = biological target: Calcium-dependent protein kinase 4 (Plasmodium falciparum (isolate 3D7)) (UniProt Q8IBS5); test: PfCDPK4 kinase inhibitors, biochemical, TCAMS library (AID 1159588; cut-off not given, nearly all actives have IC50 up to about 0.91 µM); details: recombinant PfCDPK4, Kinase-Glo ATP depletion luminescence
# Chain of Calcium-dependent protein kinase 4 (Plasmodium falciparum (isolate 3D7)) (Q8IBS5 whole entry, looked up): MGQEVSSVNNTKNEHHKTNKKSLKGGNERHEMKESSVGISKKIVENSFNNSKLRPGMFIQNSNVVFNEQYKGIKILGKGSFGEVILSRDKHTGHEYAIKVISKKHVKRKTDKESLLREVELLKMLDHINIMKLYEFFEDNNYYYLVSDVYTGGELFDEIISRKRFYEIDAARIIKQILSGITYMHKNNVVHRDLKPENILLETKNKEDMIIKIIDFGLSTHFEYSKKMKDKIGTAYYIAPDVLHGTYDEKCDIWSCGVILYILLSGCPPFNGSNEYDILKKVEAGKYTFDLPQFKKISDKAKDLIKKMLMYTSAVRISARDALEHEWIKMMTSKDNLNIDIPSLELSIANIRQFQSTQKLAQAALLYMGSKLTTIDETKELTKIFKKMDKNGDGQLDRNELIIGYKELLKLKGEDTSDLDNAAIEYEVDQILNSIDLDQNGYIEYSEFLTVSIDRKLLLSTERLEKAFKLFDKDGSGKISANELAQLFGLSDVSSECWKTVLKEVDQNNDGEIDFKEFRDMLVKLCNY
Compound,growth inhibition [1],inhibition [2],inhibition [3],growth inhibition [4],outcome [5],outcome [6],outcome [7],outcome [8]
CC(C)(C)N1CCC(N(Cc2ccc(-c3ccc(C(F)(F)F)cc3)cc2)C(=O)Cn2c(CCc3cccc(F)c3F)cc(=O)c3ccccc32)CC1,97% (active),100% (active),4%,100% (active),inactive,inactive,inactive,inactive
CN1CCN(c2cc3c(cc2Cl)CCN3C(=O)Cc2ccc(Cl)c(NC(=O)Nc3cccc(C#N)c3)c2)CC1,40%,-1%,-1%,99% (active),inactive,inactive,inactive,inactive
Cc1cccc2[nH]c(-c3cccc(-c4cccc(NC(=O)Nc5cccc(C#N)c5)c4)c3)nc12,99% (active),22%,6%,101% (active),inactive,inactive,inactive,inactive
Nc1ncc(Cc2cc(Cl)c(N)c3ncccc23)c(N)n1,95% (active),5%,1%,89% (active),inactive,inactive,inactive,inactive
COc1ccc(-c2cc(C(=O)Nc3ccc4nc(-c5ccccc5)[nH]c4c3)[nH]n2)cc1,78% (active),77% (active),3%,90% (active),inactive,inactive,inactive,inactive
CCCCCNc1nc(Nc2ccccc2C)nc2ccccc12,30%,5%,-7%,100% (active),inactive,inactive,inactive,inactive
O=S(=O)(Nc1cccc(CCN2CCCCC2CCN2CCCC2)c1)c1ccc2ccccc2c1 (stereo not drawn),40%,22%,-2%,91% (active),inactive,inactive,inactive,inactive
O=C(NC(=Cc1cccc([N+](=O)[O-])c1)c1nc2ccccc2[nH]1)c1cccc(Br)c1,88% (active),-1%,0%,85% (active),inactive,inactive,inactive,inactive
CC1CCC(C(C)C)C(OC(=O)CSc2nnc3c(n2)[nH]c2ccccc23)C1 (stereo not drawn),74% (active),-5%,-2%,88% (active),inactive,inactive,inactive,inactive
CN(Cc1cccc(O)c1)C1CCN(c2cc(NC(=O)c3ccc(F)cc3)ccn2)C1 (stereo not drawn),6%,5%,5%,91% (active),inactive,inactive,inactive,inactive
COc1cc2c(cc1C(F)(F)F)N(C(=O)Nc1cc(Br)cc(-c3cccnc3)c1)CC2,34%,8%,-1%,96% (active),inactive,inactive,inactive,inactive
O=C(Nc1cccnc1)c1cc(-c2cccnc2)nc2ccc(Cl)cc12,50% (active),45%,-6%,97% (active),inactive,inactive,inactive,inactive
Cc1cc(NN=Cc2ccccc2[N+](=O)[O-])c2cc(F)ccc2n1,100% (active),18%,-3%,102% (active),inactive,inactive,inactive,inactive
Cc1cccc(C(=O)Nc2ccnc(N3CCC(N(C)Cc4ccccc4)CC3)c2)c1,2%,12%,-1%,93% (active),inactive,inactive,inactive,inactive
Cc1cc(N)c2cc(NC(=O)c3ccc4ccccc4c3)ccc2n1,99% (active),33%,1%,101% (active),inactive,inactive,inactive,inactive
CCc1c(CCNCCCCCCNCCc2ccc(OC)c(OC)c2C)ccc(OC)c1OC,1%,16%,5%,98% (active),inactive,inactive,inactive,inactive
COc1cccc(C=NNc2cc(C)nc3c(OC)cccc23)c1,58% (active),6%,-6%,99% (active),inactive,inactive,inactive,inactive
CC(C)NCc1ccc(-c2ccc(NC(=O)c3ccc(Cl)cc3)cc2)cc1,8%,60% (active),3%,90% (active),inactive,inactive,inactive,inactive
CN(C)CCNCc1cccc(-c2ccc3c(Nc4ccc(Oc5ccccc5)cc4)ccnc3c2)c1,99% (active),31%,2%,101% (active),inactive,inactive,inactive,inactive
O=c1[nH]c2c(c(O)c1[N+](=O)[O-])CCC2,1%,9%,-5%,97% (active),inactive,inactive,inactive,inactive
COc1ccc(-c2cccc(NC(=O)c3cccc(C#N)c3)c2)cc1CN(C)CCO,30%,28%,-7%,96% (active),inactive,inactive,inactive,inactive

Compound,growth inhibition [1],inhibition [2],inhibition [3],growth inhibition [4],outcome [5],outcome [6],outcome [7],outcome [8]
O=C(NCc1ccc(C(=O)NCc2cccc3ccccc23)cc1)c1ccc(O)c(-c2ccc(Cl)c(Cl)c2)c1,31%,-10%,-2%,100% (active),inactive,inactive,inactive,inactive
CS(=O)(=O)CCNCc1nc(-c2ccc3c(Nc4ccc(Cl)cc4F)ccnc3c2)cs1,28%,19%,1%,88% (active),inactive,inactive,inactive,inactive
COc1cccc(C(O)CNc2ccnc(Nc3cccc(-c4csc(C)n4)c3)n2)c1 (stereo not drawn),73% (active),38%,-8%,99% (active),inactive,inactive,inactive,inactive
O=S(=O)(NCCN1CCCC1)c1cccc(-c2ccc(CNCc3ccccc3)cc2)c1,41%,54% (active),-8%,95% (active),inactive,inactive,inactive,inactive
CC(Cc1ccc(CN2CCN(Cc3ccccc3)CC2)cc1)NCC(O)c1cccc(C(F)(F)F)c1 (stereo not drawn),98% (active),51% (active),-7%,97% (active),inactive,inactive,inactive,inactive
CC(C)C(=O)n1ncc2c3c(N)nc(N)nc3ccc21,3%,0%,-5%,87% (active),inactive,inactive,inactive,inactive
Cc1nc(N=C(N)N)nc2ccc(C(C)(C)C)cc12,91% (active),4%,-1%,96% (active),inactive,inactive,inactive,inactive
CC(C)CNCc1cccc(-c2ccc(CN(CCCN3CCN(C)CC3)C(=O)/C=C/c3ccccc3)cc2)c1,90% (active),48%,-2%,92% (active),inactive,inactive,inactive,inactive
C(=N\Nc1nccc2sc(-c3cccnc3)cc12)/c1cccnc1,54% (active),5%,5%,98% (active),inactive,inactive,inactive,inactive
COc1ccc(-c2ccc(NC(=O)c3ccc(C#N)cc3)c(F)c2)cc1CN(C)CCN(C)C,0%,24%,-4%,88% (active),inactive,inactive,inactive,inactive
CC(=O)Nc1ccc(S(=O)(=O)Nc2c(C)cc(Cc3cnc(N)nc3N)cc2C)cc1,-1%,6%,5%,94% (active),inactive,inactive,inactive,inactive
O=C(C=Cc1ccc(-c2nc3ccccc3[nH]2)cc1)NC1CCN(Cc2ccccc2)CC1,88% (active),15%,3%,99% (active),inactive,inactive,inactive,inactive
CCCCCCCNCCNc1cc(C)nc2ccccc12,99% (active),58% (active),-4%,100% (active),inactive,inactive,inactive,inactive
CCOc1ccc(-c2nonc2NC(=O)c2ccccc2)cc1OCC,100% (active),6%,4%,99% (active),inactive,inactive,inactive,inactive
COc1ccc(NC(=O)CCNc2cc(C)nc(NCCc3ccc(F)cc3)n2)cc1,3%,27%,1%,98% (active),inactive,inactive,inactive,inactive
COc1cc(-n2c(CN3CCCC3)nc3cc(-c4ccc(Cl)cc4)sc3c2=O)ccc1OCCN1CCCC1,90% (active),66% (active),-5%,94% (active),inactive,inactive,inactive,inactive
Cn1ccnc1CCC(=O)Nc1ccc(Cl)cc1C(=O)Nc1ccc(Cl)cc1,3%,28%,4%,92% (active),inactive,inactive,inactive,inactive
CCOC(=O)c1[nH]c(-c2ccccc2)nc1-n1nc(C)cc1C,9%,7%,2%,92% (active),inactive,inactive,inactive,inactive
Cc1cccc2[nH]c(-c3ccc(-c4cccc(C(=O)N5CCCCC5C(C)O)c4)s3)nc12 (stereo not drawn),53% (active),27%,-1%,101% (active),inactive,inactive,inactive,inactive
COc1cccc(CCN(Cc2ccccc2-c2ccc(CNC3CC(C)(C)NC(C)(C)C3)cc2)C(=O)NC2CCCCC2)c1,99% (active),97% (active),-1%,103% (active),inactive,inactive,inactive,inactive
